Test results from PubChem BioAssay AID1347426 (Functional Genomics Laboratory (NCATS/FGL), 2020).
Screen size: about 31,000 sequences; about 1,400 (4.5%) were called active. Shown is part of a subset that was picked to be rich in actives. A number with no mark means an inactive call.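 Rule for the calls: active = median seed-adjusted z-score above 1 or below -1; inactive = the rest.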

Test: Novel Modifiers of Survival Motor Neuron (SMN) Protein: Gene Identification via Genome-wide siRNA Screen;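 note: luminescence tracks full-length SMN protein made from the SMN2 reporter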
Conditions: HEK293T SMN2-luciferase reporter, siRNA knockdown, 72 h; actives lie on both sides
In short: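 HEK293T cells stably expressing an SMN2 splicing/cDNA-luciferase reporter were reverse-transfected with a druggable-genome siRNA library and read by luminescence at 72 hours; hits defined by MAD score above 1.0 or below -1.0.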

| Sequence | median seed-adjusted z-score |
| --- | --- |
| UGACAGUGACGGAUGCUAATT against OPLAH | -0.233 |
| GAGGGACCAUAGUAGAUCATT against CPSF6 | -2.38 (active) |
| CCACCAUAGGAUAUGGUUATT against KCNJ16 | -0.705 |
| GGCUCAAGUUCAACGAGUUTT against ARL4C | -0.61 |
| GAAAUUUCUUAGGAACUCATT against ADH1B | 0.325 |
| GCUGCGGCAUGAUCACUAATT against LBXCOR1 | 0.0938 |
| AGACUGUAUUGCAGGGUGATT against MAFK | 1.73 (active) |
| AGGUGAUGCAGGACAGAAATT against COL18A1 | -0.441 |
| AGCAGAAGAUGGUAGAUGATT against VIL1 | 0.368 |
| GUGGUUUCUUGAUCUGAAATT against HSDL2 | -0.0717 |
| GAACCUCGUUUCGAAAUUUTT against RIOK2 | -0.16 |
| GCAGAAUACCUGUUUCAAATT against TERF1 | 0.0114 |
| CCACCCUACUAUGCGCACATT against GJA3 | 0.833 |
| GAGACAACAUGAAUGACAATT against CHGB | -1.29 (active) |
| CAUCCAGCAUACAAAAGAATT against FCRL3 | -0.642 |
| AUAUAACUGCUGAUCUAGATT against SPCS3 | 0.417 |
| GACUCUUCUGACUAACAUATT against DACH1 | 0.562 |
| CCAGCUCUGGAAUUAGAUATT against NRBP1 | -1.13 (active) |
| GCUGUGCCUUAUAACCGAATT against LRRK2 | -0.671 |
| GGCUACAACAUGACUCGUATT against FZD10 | -0.226 |
| CUCUGUGAAUGGUGCCGAATT against FAM57A | 0.0434 |
| GACUCAUACGAGCGCAUUATT against SEMA4F | 0.139 |
| GCAACCUUCUAACUACGGUTT against HNRNPA2B1 | 1.33 (active) |
| GCAAGGCGGUGUUUAUGGATT against DLX1 | 0.0356 |
| AGAAGAUCGGAAUUCUUUATT against RGPD5 | -0.0931 |
| GGCUGACCUGUACCACUUUTT against SH3BP1 | -0.225 |
| GGCAGGAAGUCAAACCUAUTT against KLK2 | 0.0716 |

| Sequence | median seed-adjusted z-score |
| --- | --- |
| GAGGAAUUGUUGAUAAAGATT against MAGI2 | -0.23 |
| UCCAGACUCUGGUCACCAATT against CREB3L1 | 0.708 |
| CGCCCAUUCUUCAAUGUCATT against SIAH1 | 1.5 (active) |
| GGUGUUAUCCUAUGAGGUATT against MPP4 | 0.13 |
| GCGGGAGAAGCUUACCUUUTT against DPP3 | -0.261 |
| GAGUAAGUGAAAUAGAACATT against ZBTB26 | 0 |
| GAGUUUAAGCGCAAGCAUATT against HSPA8 | 0.462 |
| GACCCGGUAUAUGAACUCATT against UCP3 | 1.23 (active) |
| GGCCCAAGAUCUUCCCUAATT against GPR179 | -0.513 |
| GGCUAUAAUAGACACGAGATT against CDH6 | 0 |
| CAUCUAGGAUUUUAAGGGATT against ASGR1 | -0.128 |
| CAAAGAUUCUGACUGAUGATT against GPATCH4 | -0.519 |
| GAAUCUCACAAUUAUGUAUTT against NCK2 | -0.397 |
| GCAGAAUUCUGACGAUGAUTT against LEO1 | 1.2 (active) |
| CAUAGUCCUUGGACAUGUATT against TDRD9 | 0.0754 |
| GACUCUGAGUAUAAAGUGATT against BARHL1 | 0.397 |
| AGGACGGUGCAGUACAGAATT against ZBTB46 | 0.0546 |
| AGCCGACAGUGGUGCACUATT against PLA2G15 | 0 |
| CCACGGCACAUGGAACUAATT against SLC7A14 | 0.132 |
| CGUCAGCUAUGUAAUGUUUTT against SLC22A7 | -0.387 |
| GAACAUUGUUUGUAAGGCUTT against SUOX | -0.0649 |
| GCAGAGAUUUCCAAGAAAATT against GPR32 | -1.2 (active) |
| GGGUAUGAGAUAUGCGGUATT against TYW1 | 0.201 |
| CCUACUAUGAUGUUAGUAATT against SCGN | -0.0164 |
| CAUCAGAUCUUGAUCAGUUTT against NKTR | -1.1 (active) |
| AAAGCACAGUGUUAAAUGATT against TAC1 | 0.0499 |
| GCUAGACACCGGACCAAAATT against MMP28 | 0.862 |
